From PubChem BioAssay
An excerpt weighted towards active compounds, which were near 4.6% of everything screened.
TRHR PAM = allosteric enhancers of human TRH receptor | P34981 | TRHR cells, fluo-8 calcium fluorescence, EC20 TRH enhancement | enhancement, % at 2 µM | actives 0.66% (n = 360,000) | AID 493056; in the data active means enhancement above about 30%; further: 0% is about no effect
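TRHR-expressing cells loaded with fluo-8 calcium dye were read kinetically (ex 480/em 530) during compound addition, then stimulated with an EC20 of TRH (10 nM final). Enhancement of the Gq-mediated intracellular calcium response was scored.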
D1 potentiator = potentiators of human D1 dopamine receptor. P21728. HEK293 TREx D1 cells, calcium flux, dopamine EC20 potentiation. potentiation, % at 10 µM. actives 0.036% (n = 360,000); in the data active means potentiation above about 30%; further: 0% is about no effect
Target sequence (P21728 whole entry, looked up): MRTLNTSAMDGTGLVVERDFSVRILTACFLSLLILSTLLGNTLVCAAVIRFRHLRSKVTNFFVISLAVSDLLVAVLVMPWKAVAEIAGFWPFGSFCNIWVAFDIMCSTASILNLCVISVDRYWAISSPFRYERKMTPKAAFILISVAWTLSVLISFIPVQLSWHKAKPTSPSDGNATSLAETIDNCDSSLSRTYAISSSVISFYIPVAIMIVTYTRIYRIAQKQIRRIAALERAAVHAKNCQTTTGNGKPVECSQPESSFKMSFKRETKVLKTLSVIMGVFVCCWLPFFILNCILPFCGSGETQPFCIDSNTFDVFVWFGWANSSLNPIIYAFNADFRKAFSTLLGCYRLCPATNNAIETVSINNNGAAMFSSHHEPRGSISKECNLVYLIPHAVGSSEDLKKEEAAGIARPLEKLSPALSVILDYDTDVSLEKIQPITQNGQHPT
D1 agonist = activates the human D1 dopamine receptor; P21728; activation, % at 2 µM; actives 1% (n = 360,000); HEK293 T-REx D1 cells, calcium flux, agonist mode; further: 0% is about no effect
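Agonism was scored from calcium flux recorded over 180 s (1 read/s) after pintool compound addition, following a 10-cycle baseline. Cells were inducible force-coupled HEK293 TREx D1, plated overnight at 30 C and loaded with no-wash calcium dye.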
D1 antag = antagonists of human D1 dopamine receptor; actives 3.2% (n = 360,000); activity change, negative = inhibition, % at 10 µM; P21728; AID 504652; HEK293 TREx D1 cells, calcium flux, dopamine EC80; hits give low values; in the data active means activity change below about -30%; further: on the % scale 0 is the no-effect control and ±100 the full control effect
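Using tetracycline-induced force-coupled D1 Hek293 cells and a calcium dye, signals were followed for 180 s after compound, then for 180 s after EC80 dopamine, to detect inhibitors.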
TRHR agonist = agonists of human TRH receptor; P34981; TRHR cells, calcium flux fluo-8, FDSS agonist mode; activation, % at 2 µM; actives 0.18% (n = 360,000); AID 493084; further: 0% is about no effect
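TRHR-expressing cells loaded with fluo-8 calcium dye; 23 nL library compound pin-transferred, kinetic FDSS fluorescence (Ex 480/Em 530) recorded about 180 s for agonist-induced calcium release, before a 10 nM TRH EC20 addition for potentiator mode.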
* marks the source's active call; other numbers are inactive results; . = not tested or not shown. Unless noted, no stated cut-off is given here; in the data, active means activation above about 30%; inactive means the rest.

SMILES	TRHR PAM	D1 potentiator	D1 agonist	D1 antag	TRHR agonist
O=C(c1ccco1)N(Cc1cccc([N+](=O)[O-])c1)c1ccc(Br)cc1	21	-2	30	-36*	0
N#Cc1nc(-c2ccc(OCc3ccccc3)cc2)oc1NCc1ccco1	1	-4	1	4	0
CCc1cccc(NC(=O)c2nnn(Cc3ccc(SC)cc3)c2N)c1	5	-2	14	25	2
COc1cc(NC(=O)CCn2c(-c3ccccc3)cc(C(C)=O)c2C)cc(OC)c1	-1	1	3	10	-1
CCNc1nc(NCC)n2c(SCC(=O)Nc3ccc(F)cc3)nnc2n1	1	2	1	7	0
Cc1c(O)c(S(=O)c2ccccc2)c(=O)n(-c2ccccc2)c1-c1ccccc1 (configuration not stated)	32*	-2	4	1	1
CCOC(=O)C1=C(C)N(c2ccc(Cl)cc2)C(=O)NC1c1cccc([N+](=O)[O-])c1 (configuration not stated)	-4	1	0	1	-1
Cc1ccc(NC(=O)Cc2noc3ccccc23)cc1	1	-1	2	0	0
COc1cccc(CN(C)C(=O)c2ccc(COc3ccc(Cl)cc3)cc2)c1OC	7	.	54*	-19	-1
Cc1ccc(NC(=O)/C=C\C(=O)NCC(=O)O)cc1C	4	-4	3	-37*	0
O=C(COC(=O)CCc1nc2ccccc2c(=O)[nH]1)Nc1ccccc1Cl	9	5	1	-41*	-1
CCN(CC)c1ccc2c(O)cc(=O)oc2c1	0	-2	1	-8	0
CCOC(=O)C1=C(CS(=O)(=O)c2ccc(C(C)(C)C)cc2)NC(=O)NC1c1cccc(OC)c1 (configuration not stated)	-9	4	0	5	0
Cc1ccc(-n2c(C)n[nH]c2=S)cc1	11	0	0	14	0
FC(F)(F)c1ccccc1/C=N/n1c(COc2ccccc2)n[nH]c1=S	3	-6	38*	-36*	0
COCCOc1ccc(C(F)(F)F)cc1NC(=O)c1ccc(C)cc1	6	-5	3	-12	0
Cc1nc2ccccc2n1-c1ccccc1	0	-5	2	-25	0
CC(C)N(Cc1nc(-c2ccccc2)no1)C(=O)CCCN1C(=O)c2ccccc2C1=O	9	-6	5	-49*	0
Cc1ccc(NC(=O)CCNC(=O)c2ccc(Br)cc2)cc1S(=O)(=O)N1CCOCC1	15	-5	2	17	0
CCOc1cc(CNCCO)cc(Br)c1OCc1ccccc1	-3	-7	8	.	0
O=C(OCc1c(Cl)nc2sccn12)c1cc2c(s1)CCCC2	33*	-3	3	4	0
CCCN(CCC)CCCNC(=O)C1CCN(c2nc3ccc(CC)cc3s2)CC1	-2	0	30*	-31*	3
O=C(NCCS(=O)(=O)N1CCCC1)c1ccccc1	5	0	3	29	-1
CC1(c2ccc(OC(F)F)cc2)NC(=O)N(/N=C/c2c(O)ccc3ccccc23)C1=O (configuration not stated)	-1	-1	32*	29	4
COc1ccc(-c2cc(C(=O)NCCc3ccccc3)c3c(-c4ccc(Cl)cc4)[nH]nc3n2)cc1	-6	-3	6	7	1
SMILES	TRHR PAM	D1 potentiator	D1 agonist	D1 antag	TRHR agonist
CC1=Nc2ccccc2/C1=C/c1nc(-c2ccc(C)s2)oc1O	-8	-4	73*	-18	17
CCc1c(C)sc2c1CCN(Cc1ccccc1F)C2c1ccccc1 (configuration not stated)	5	0	4	-4	0
CN(CC(=O)Nc1cccc(C#N)c1)Cc1ccc(Cl)cc1	0	-11	1	-42*	0
COc1ccc(-c2noc(CCC(=O)NCc3ccco3)n2)cc1	-1	-6	0	-37*	-2
COc1ccc(S(=O)(=O)N(CC(=O)NCCSc2ccccc2)c2ccc(C)cc2)cc1	-3	-2	32*	3	3
N#Cc1ccc2c(c1)C[C@]1(CCCCN3C(=O)c4ccccc4C3=O)Oc3c(c(=O)oc4ccc(F)cc34)C2O1	7	-6	1	-13	1
CN(C)S(=O)(=O)N1CCC(N2CCN(Cc3ccc(F)cc3)C(=O)C2=O)CC1	-7	-4	3	0	1
COc1ccccc1C(=O)Nc1c(C(=O)c2ccccc2)oc2ccccc12	1	6	4	22	-1
CC1CN(c2ccc([N+](=O)[O-])c(NCCOc3ccc(Cl)cc3)c2)CC(C)N1 (configuration not stated)	3	-5	39*	-9	2
O=C(Nc1ccncc1)Nc1ccc(F)c(Cl)c1	36*	-6	23	-13	2
COc1cccc(NC(=O)Cc2c(O)c3ccccc3[nH]c2=O)c1	31*	-12	1	0	1
COc1ccc(CC(=O)NC(=S)Nc2ccc(S(=O)(=O)NC(C)(C)C)cc2)cc1	4	7	16	-2	4
CCN(c1cc(C)cc(C)c1)S(=O)(=O)c1nnc(NC(=O)c2cccc(F)c2)s1	-1	-1	3	-8	1
CC(C)(Oc1ccc(Cl)cc1)C(=O)Nc1nnc2n1CCS2	0	-1	0	-2	0
CCc1ccc(NC(=O)C(=O)NCC(c2cccnc2)N2CCN(C)CC2)cc1 (configuration not stated)	3	9	53*	2	0
COc1ccccc1NC(=O)N(Cc1cccs1)Cc1cc2cc3c(cc2[nH]c1=O)OCO3	3	-13	2	-34*	0
Cc1cc(C)cc(N(CC(=O)NC2CCCCC2)C(=O)c2ccc(C)s2)c1	-6	-4	0	-33*	0
CC1(C(=O)CSc2nc3ccccc3[nH]2)CCC(=O)O1 (configuration not stated)	-7	-6	0	-16	0
CC(Oc1ccc(F)cc1)C(=O)Nc1ccc(S(=O)(=O)NC2=NCCCCC2)cc1 (configuration not stated)	5	0	33*	-6	4
CCOc1ccccc1C(=O)Nc1ccc(NC(=O)c2ccccc2)cc1	34*	-2	2	5	1
O=S(=O)(c1ccc2ccccc2c1)n1nc(-c2ccco2)nc1NCc1cccc(Cl)c1	-4	-2	11	-42*	1
COc1nnc(-c2ccc(N3CCOCC3)c(NC(=O)c3ccco3)c2)c2ccccc12	13	-2	0	-92*	0
Cc1occc1C(=O)N(C)CC1CCCN(CCc2ccccc2F)C1 (configuration not stated)	18	-5	3	-32*	-1
COc1ccc(-n2ncc3c(NC(C)(C)CO)ncnc32)cc1	6	-1	-4	-10	0
